SARS 3CLpro inh – SARS-CoV 3CLpro protease inhibition; AID 1706; recombinant SARS-CoV 3CLpro, quenched FRET peptide cleavage; inhibition, % at 6 µM; 290,000 tested, 0.14% active; P0C6X7; in the data active means inhibition above about 12%
CCHF vOTU inh-1 – blocks the CCHF virus ovarian tumor domain protease | 370,000 tested, 0.55% active | CCHFV vOTU protease, Pep-AMC fluorescence | inhibition, % at 11.5 µM; further: 0% = vehicle wells with enzyme and 100% = no enzyme wells
DUSP3 inh – inhibitors of human VHR1 phosphatase (DUSP3); 290,000 tested, 0.52% active; P51452; recombinant VHR phosphatase, pNPP absorbance; inhibition, % at 13.3 µM; in the data active means inhibition above about 50%
RecA splice inh – inhibitors of M. tuberculosis RecA intein splicing. P9WHJ3. cell-free RecA intein splicing, fluorescence. inhibition, % (test concentration not listed). 290,000 tested, 0.75% active. AID 2221; in the data active means inhibition above about 30%;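 further: 0% = vehicle wells and 100% = reference inhibitor control wells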
CCHF vOTU inh-2 – CCHFV vOTU protease inhibition, confirmation; shares compounds with CCHF vOTU inh-1; Recombinant CCHFV vOTU, Pep-AMC fluorescence; inhibition, % at 11.5 µM; 1,900 tested, 17% active; AID 686976
Numbers without * were called inactive; . = no result shown. An excerpt weighted towards active compounds, which were near 1.5% of everything screened. Unless noted, no stated cut-off is given here; in the data, active means inhibition above about 30%; inactive means the rest.

SMILES	SARS 3CLpro inh	CCHF vOTU inh-1	DUSP3 inh	RecA splice inh	CCHF vOTU inh-2
CCCCN(CC(O)COc1cccc(C)c1)CC(O)COc1cccc(C)c1 (stereo not given)	-2	31*	7	3	10
COc1cc(N(C)C)ccc1C=c1c2ccccc2n2c1cc(-c1ccccc1)[n+]2C	.	34*	.	.	7
Cc1ccc(C(=O)N/C(=C/c2cn(-c3ccccc3)nc2-c2ccccc2)C(=O)O)cc1	4	39*	12	8	1
CCCCNC(=O)C1c2ccccc2OCC(=O)N1Cc1cccnc1 (stereo not given)	.	0	.	.	.
CCOC(=O)C1(C)C=C(Nc2ccc(OC)cc2)C(=O)N1c1ccc(OC)cc1 (stereo not given)	4	0	15	-2	.
CCOc1cc(-c2cc(-c3ccc(C)o3)nc(N)c2C#N)ccc1O	1	-1	-19	1	.
CN(C)c1ccc(C=c2c3ccccc3n3c2cc(-c2ccc(Cl)cc2)[n+]3C)cc1	.	47*	.	.	10
Cc1cccc(NC(=O)CNC(=O)[C@H](CCc2ccccc2)NC(=O)[C@H]2O[C@@H](n3cnc4c(N)ncnc43)[C@H](O)[C@@H]2O)c1C	.	16	.	.	.
O=C(c1ccccc1)c1ccc(OCCn2cnc3ccccc3c2=O)cc1	5	13	19	2	.
CC(=O)Oc1ccc(C2=Cc3ccc(OC(C)=O)cc3OC2C)cc1 (stereo not given)	.	-5	.	.	.
Cc1ccc(S(=O)(=O)NN=C(c2ccccc2)c2cccs2)cc1	.	32*	.	.	-3
Cc1csc(NC(=O)c2cccc([N+](=O)[O-])c2C(=O)O)n1	-3	7	8	-5	.
CCn1c(C)cc(/C=C2/NC(=O)N(CC(=O)Nc3cccc(C)c3)C2=O)c1C	2	31*	16	-7	3
NC(=O)C1CCN(c2nc3ccccc3nc2NS(=O)(=O)c2ccc(Br)cc2)CC1	.	12	.	.	.
Fc1ccccc1CNCCC(Cc1ccccc1)c1ccc2c(c1)OCO2 (stereo not given)	1	5	7	4	.
CCCCNc1c2c(nc3c(-c4ccccc4)c(C)nn13)CCC2	0	30*	-12	.	-61
Oc1c(Br)cc(Br)cc1CNc1cccc2cccnc12	4	116*	12	13	12
CCCc1cc(-c2ccc(O)c(OCC)c2)c(C#N)c(N)n1	3	39*	-1	.	4
O=C(Nc1cc(S(=O)(=O)Nc2ccc(Cl)cc2)ccc1O)c1ccc(S(=O)(=O)N2CCCCCC2)cc1	-3	9	-7	-2	.
CCN(CC)c1ccc(C=Nc2ccc(N(C)C)cc2)c(O)c1	-1	74*	35	-3	-2
COc1cccc(-c2c(C#N)c(N)nc3c2c(C)nn3-c2ccccc2)c1O	8	8	20	-9	.
O=C(CN1C2CCCC1CC(NC(=O)c1ccccc1)C2)Nc1ccccc1 (stereo not given)	0	30*	26	-1	-17
COC(=O)c1[nH]c(=O)c2ccccc2c1OCc1ccccc1	4	-5	4	4	.
O=C(Nc1nccs1)C(F)(F)C(F)(F)C(F)(F)C(=O)Nc1nccs1	1	113*	4	1	0
C[C@H]1CN([C@@H](C)CO)C(=O)CCCn2nncc2CO[C@H]1CN(C)C(=O)c1ccc2ccn(C)c2c1	.	9	.	.	.
SMILES	SARS 3CLpro inh	CCHF vOTU inh-1	DUSP3 inh	RecA splice inh	CCHF vOTU inh-2
Cc1ccc(S(=O)(=O)N2C(c3ccc(Cl)c(Cl)c3)CC=C(C(=O)O)C2c2ccc(Cl)cc2)cc1 (stereo not given)	.	35*	.	.	16
CC1(CC(=O)N/N=C/c2ccc(-c3cccc(C(F)(F)F)c3)o2)OCCO1	8	35*	-1	-2	-7
COc1ccc(N(/N=C2\Sc3ccccc3C2=O)C(C)=O)cc1	-5	1	14	2	.
COc1cccc(NP(=O)(Oc2ccccc2Cl)Oc2ccccc2Cl)c1	4	22	9	9	.
CN1CCC/C1=C/C=C1\SC(=S)NC1=O	-9	40*	0	.	33*
CC1(C(=O)NS(=O)(=O)c2cccc(F)c2)CCN1C(=O)C1CCCCC1 (stereo not given)	.	34*	.	.	-17
CC1=Nc2ccccc2/C1=C/c1sc(=S)n(-c2cccc(C(=O)O)c2)c1O	-6	36*	-6	6	26
CCOC(=O)C1CCN(C2=C(NS(=O)(=O)c3ccc(Br)cc3)C(=O)c3ccccc3C2=O)CC1	-2	45*	18	26	19
C[n+]1c(-c2ccccc2)c2cc(N)ccc2c2ccc(N)cc21	-7	105*	29	2	77*
CCCCC[C@@H](C)N1C[C@H](COCc2ccccc2)Oc2cc(N3CC[C@@H](O)C3)ccc2S1(=O)=O	.	41*	.	.	6
S=c1[nH]nc(-c2cc(-c3ccccc3)n[nH]2)n1/N=C/c1ccc(Br)s1	3	16	4	3	.
CC(C)(C)OC(=O)N1CCC(C(=O)Nc2ccc(C(=O)N3CCCCC3)cc2)CC1	.	18	.	.	.
CC(C)CC(NC(=O)C(Cc1ccc(OCc2ccccc2)cc1)NC(=O)OC(C)(C)C)C(N)=O (stereo not given)	0	32*	-20	2	-12
COc1ccc(C[C@@H]2c3cc(O)c(OC)cc3CCN2C)cc1O	1	12	-3	-2	.
COc1ccc(C(=O)NC(=S)Nc2cccc3cc(O)ccc23)cc1OC	4	31*	18	1	-11
O=c1[nH]nc(CNc2ccc(C(F)(F)F)cc2)c2ccccc12	0	2	9	1	.
Nc1ccn(C2C=CC(CO)O2)c(=O)n1 (stereo not given)	.	-1	.	.	.
OC(c1ccc(Cl)c(Cl)c1)c1ncc(-c2ccccc2C(F)(F)F)[nH]1 (stereo not given)	.	34*	.	.	-10
COc1cc(Nc2ccccc2Cl)c([N+](=O)[O-])nc1[N+](=O)[O-]	1	31*	8	2	-7
C=CC[C@H](CC(=O)N(CCO)Cc1ccccc1)C(=O)N[C@H](COC(=O)[C@H](CC=C)CC(=O)OC(C)(C)C)Cc1c[nH]c2ccccc12	.	24	.	.	.
C=CCC[C@@H](CCCCC)OC(=O)/C=C/[C@H](O)[C@@H](O)C[C@H](O)CC=C	.	34*	.	.	18
O=C(N/N=C/c1cccs1)c1cccc(NC(=O)c2ccc(Cl)cc2)c1	-1	46*	0	-1	5
COc1cc(/C=N\Nc2nncn2N)ccc1OC(C)=O	0	90*	13	0	-22
CCCCN(C(=O)NCCCCCCNC(=O)N(CCCC)C1CCS(=O)(=O)C1)C1CCS(=O)(=O)C1 (stereo not given)	-2	15	6	4	.
Cc1[nH]nc2c1C(C1CC=CCC1)C(C#N)=C(N)O2 (stereo not given)	0	2	4	.	.
CN(C(=O)COC(=O)c1nc(Cl)c(Cl)c(Cl)c1Cl)C1CCS(=O)(=O)C1 (stereo not given)	3	3	-3	9	.
CC1(C(=O)Nc2cccc3ccccc23)CCN1C(=O)C1(c2ccccc2)CCCC1 (stereo not given)	.	6	.	.	.
COC(=O)C1=C(C)N(Cc2ccccc2C(F)(F)F)C(=NCc2ccc(OC)cc2)NC1CCc1ccccc1 (stereo not given)	.	15	.	.	.
COc1ccc(OCc2cc(C(=O)NC3CCc4ccccc43)no2)c(Cl)c1 (stereo not given)	-1	-4	9	0	.
COc1ccc(CC(=O)NC(C)c2nnc(SCC(=O)c3ccc(OC)cc3)n2C)cc1 (stereo not given)	4	-9	22	1	.
